Results taken from PubChem BioAssay (NCATS).
Values joined by “and” are separate entries in the source; they are usually repeats but may differ in a detail not shown here. Equal entries are not always repeated. Inconclusive results are not listed. Active and inactive are the calls of the source. Unless noted, calls come from the whole dose curve.

What was measured:
[1] = biological target: Bile acid receptor (Homo sapiens) (UniProt Q96RI1); assay: qHTS assay for small molecule antagonists of farnesoid X receptor signaling (AID 588526); note: % is set by controls: 0 for no effect and ±100 for the full control effect
Sequence of Bile acid receptor (Homo sapiens) (Q96RI1 whole entry, looked up): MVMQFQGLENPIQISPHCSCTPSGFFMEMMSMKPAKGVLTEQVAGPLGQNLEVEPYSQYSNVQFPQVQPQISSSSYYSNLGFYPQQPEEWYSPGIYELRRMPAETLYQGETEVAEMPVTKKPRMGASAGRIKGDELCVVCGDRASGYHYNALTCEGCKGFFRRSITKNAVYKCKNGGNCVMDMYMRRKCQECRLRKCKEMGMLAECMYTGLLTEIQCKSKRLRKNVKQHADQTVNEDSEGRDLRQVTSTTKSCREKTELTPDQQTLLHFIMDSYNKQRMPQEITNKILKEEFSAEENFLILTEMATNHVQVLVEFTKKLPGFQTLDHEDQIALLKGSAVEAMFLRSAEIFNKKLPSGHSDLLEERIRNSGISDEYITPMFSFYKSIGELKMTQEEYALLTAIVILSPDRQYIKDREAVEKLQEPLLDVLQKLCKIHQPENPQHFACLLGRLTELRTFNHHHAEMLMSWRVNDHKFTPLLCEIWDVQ
Summary of the method: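 Concentration-response titrations were fitted to the Hill equation for half-maximal inhibition and maximal response, with data normalised to 50 uM chenodeoxycholic acid and DMSO control wells. Cells: FXR-UAS-bla HEK293T, dialyzed FBS.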

[2] = biological target: Glucocorticoid receptor (Homo sapiens) (UniProt P04150); assay: qHTS assay for small molecule agonists of glucocorticoid receptor signaling (AID 588532; active = well fitted curve in the direction sought with a large enough effect in the signal ratio, with a control signal flat; the % refers to the signal ratio;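 note: 100% = dexamethasone at 0.1 µM and 0% = DMSO only wells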); settings: HeLa MMTV-bla, beta-lactamase ratio, agonist, 18 h; stronger effect = higher value; percent of dexamethasone control, DMSO zero
Sequence of Glucocorticoid receptor (Homo sapiens) (P04150 whole entry, looked up): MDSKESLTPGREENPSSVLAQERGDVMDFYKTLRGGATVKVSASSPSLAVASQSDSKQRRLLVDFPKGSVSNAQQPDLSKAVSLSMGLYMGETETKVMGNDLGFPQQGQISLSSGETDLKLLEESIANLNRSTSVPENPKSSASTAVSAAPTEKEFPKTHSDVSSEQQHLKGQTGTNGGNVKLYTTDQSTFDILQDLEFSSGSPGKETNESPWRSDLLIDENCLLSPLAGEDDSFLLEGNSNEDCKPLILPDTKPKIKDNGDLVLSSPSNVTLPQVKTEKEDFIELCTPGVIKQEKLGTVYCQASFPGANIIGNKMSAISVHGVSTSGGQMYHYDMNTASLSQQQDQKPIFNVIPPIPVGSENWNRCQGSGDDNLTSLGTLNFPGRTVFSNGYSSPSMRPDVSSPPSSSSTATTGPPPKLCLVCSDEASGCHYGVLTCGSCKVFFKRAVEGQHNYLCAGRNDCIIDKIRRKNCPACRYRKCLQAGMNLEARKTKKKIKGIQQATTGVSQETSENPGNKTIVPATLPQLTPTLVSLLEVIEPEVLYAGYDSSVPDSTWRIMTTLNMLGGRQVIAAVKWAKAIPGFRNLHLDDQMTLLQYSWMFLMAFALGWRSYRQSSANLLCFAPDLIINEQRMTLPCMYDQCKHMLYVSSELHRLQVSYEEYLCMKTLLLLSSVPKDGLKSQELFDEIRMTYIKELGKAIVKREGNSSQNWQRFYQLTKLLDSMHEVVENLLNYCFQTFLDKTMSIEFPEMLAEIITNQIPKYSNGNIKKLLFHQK
Summary of the method: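 Titration series, up to 92 uM, applied to GRE-bla HeLa cells for 18 h at 37 C. Detection by CCF4 FRET substrate after 2 h at RT.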

[3] = biological target: Glucocorticoid receptor (Homo sapiens) (UniProt P04150); assay: qHTS assay for small molecule antagonists of glucocorticoid receptor signaling (AID 588533; active = well fitted inhibition curve with a large enough effect in the signal ratio, with a control signal flat, not every such curve was filed as active; the % refers to the signal ratio;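 note: cells stimulated with 2 nM dexamethasone as agonist; % is set by controls: 0 for no effect and ±100 for the full control effect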)
Summary of the method: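 Antagonist-mode qHTS: compound titrations added to GRE-bla HeLa cells, then dexamethasone 2 nM final; 18 h, 37 C. CCF4 FRET fluorescence normalized to dexamethasone and DMSO; IC50 from Hill fit.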

[4] = biological target: Androgen receptor (Homo sapiens) (UniProt P10275); assay: qHTS assay for small molecule antagonists of androgen receptor signaling (AID 588516; active = well fitted curve in the direction sought with a large enough effect in the signal ratio, with a control signal flat, not every such curve was filed as active; the % refers to the signal ratio; note: % is set by controls: 0 for no effect and ±100 for the full control effect)
Sequence of Androgen receptor (Homo sapiens) (P10275 whole entry, looked up): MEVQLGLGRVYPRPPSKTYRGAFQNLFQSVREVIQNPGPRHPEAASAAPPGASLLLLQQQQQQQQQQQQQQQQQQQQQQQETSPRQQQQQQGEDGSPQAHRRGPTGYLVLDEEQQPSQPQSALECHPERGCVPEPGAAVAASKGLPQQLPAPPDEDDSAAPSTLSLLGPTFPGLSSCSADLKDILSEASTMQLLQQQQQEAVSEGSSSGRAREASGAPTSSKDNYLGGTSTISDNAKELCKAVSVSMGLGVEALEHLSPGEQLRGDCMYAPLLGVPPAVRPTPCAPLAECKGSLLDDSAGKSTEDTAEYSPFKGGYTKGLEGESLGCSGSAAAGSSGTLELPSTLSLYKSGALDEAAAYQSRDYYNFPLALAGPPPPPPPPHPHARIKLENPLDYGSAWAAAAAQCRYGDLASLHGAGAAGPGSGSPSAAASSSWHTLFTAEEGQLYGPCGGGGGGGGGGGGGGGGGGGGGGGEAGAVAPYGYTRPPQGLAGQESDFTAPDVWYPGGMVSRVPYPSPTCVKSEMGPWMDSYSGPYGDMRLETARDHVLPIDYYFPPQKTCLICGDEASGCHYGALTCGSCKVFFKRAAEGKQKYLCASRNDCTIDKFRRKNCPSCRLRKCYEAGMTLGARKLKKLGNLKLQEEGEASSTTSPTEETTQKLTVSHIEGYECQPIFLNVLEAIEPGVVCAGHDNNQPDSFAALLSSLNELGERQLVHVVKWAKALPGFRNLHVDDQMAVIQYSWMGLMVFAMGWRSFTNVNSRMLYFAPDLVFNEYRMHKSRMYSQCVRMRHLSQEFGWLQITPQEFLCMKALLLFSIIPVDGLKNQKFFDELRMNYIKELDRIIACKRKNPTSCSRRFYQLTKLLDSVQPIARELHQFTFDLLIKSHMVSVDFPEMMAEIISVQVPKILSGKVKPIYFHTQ
Summary of the method: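 Cells were plated and incubated 5 h, compounds added in titration, then R1881 (10 nM final) as agonist. After 16 h at 37 C, CCF4 substrate was loaded for 2 h at room temperature and fluorescence measured.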

[5] = qHTS assay for small molecule antagonists of peroxisome proliferator-activated receptor delta signaling (AID 588535; active = well fitted inhibition curve with a large enough effect in the signal ratio, with a control signal flat, not every such curve was filed as active; the % refers to the signal ratio;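 for max response: cells co-treated with a PPAR-delta agonist as stimulator during compound exposure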); settings: HEK293T PPARd-UAS-bla, beta-lactamase FRET ratio, 18 h; 460 nm channel
Summary of the method: (§1)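 Inhibition of PPAR-delta response element-driven beta-lactamase expression is measured in HEK293T cells exposed to a compound titration series for 18 hrs at 37 C. Half-maximal inhibition comes from Hill equation fitting.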

[6] = biological target: Peroxisome proliferator-activated receptor delta (Homo sapiens) (UniProt Q03181); assay: as above
Sequence of Peroxisome proliferator-activated receptor delta (Homo sapiens) (Q03181 whole entry, looked up): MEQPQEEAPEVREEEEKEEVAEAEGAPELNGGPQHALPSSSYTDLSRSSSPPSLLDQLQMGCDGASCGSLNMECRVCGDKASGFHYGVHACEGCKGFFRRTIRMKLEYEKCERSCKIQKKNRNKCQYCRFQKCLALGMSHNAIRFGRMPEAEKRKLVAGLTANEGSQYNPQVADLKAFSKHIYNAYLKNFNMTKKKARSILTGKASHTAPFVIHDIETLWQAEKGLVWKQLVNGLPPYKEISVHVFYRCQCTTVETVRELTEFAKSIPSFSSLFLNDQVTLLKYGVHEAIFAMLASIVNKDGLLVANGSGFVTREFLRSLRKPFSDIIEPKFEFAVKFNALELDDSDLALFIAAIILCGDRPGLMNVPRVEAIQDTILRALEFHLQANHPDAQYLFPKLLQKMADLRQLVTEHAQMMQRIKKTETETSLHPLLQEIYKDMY
Summary of the method: as §1

[7] = biological target: Peroxisome proliferator-activated receptor gamma (Homo sapiens) (UniProt P37231); assay: qHTS assay for small molecule agonists of peroxisome proliferator-activated receptor gamma signaling (AID 588536; active = well fitted curve in the direction sought with a large enough effect in the signal ratio, with a control signal flat, not every such curve was filed as active; the % refers to the signal ratio;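 note: 0% = DMSO basal wells and 100% = rosiglitazone at 2 µM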)
Sequence of Peroxisome proliferator-activated receptor gamma (Homo sapiens) (P37231 whole entry, looked up): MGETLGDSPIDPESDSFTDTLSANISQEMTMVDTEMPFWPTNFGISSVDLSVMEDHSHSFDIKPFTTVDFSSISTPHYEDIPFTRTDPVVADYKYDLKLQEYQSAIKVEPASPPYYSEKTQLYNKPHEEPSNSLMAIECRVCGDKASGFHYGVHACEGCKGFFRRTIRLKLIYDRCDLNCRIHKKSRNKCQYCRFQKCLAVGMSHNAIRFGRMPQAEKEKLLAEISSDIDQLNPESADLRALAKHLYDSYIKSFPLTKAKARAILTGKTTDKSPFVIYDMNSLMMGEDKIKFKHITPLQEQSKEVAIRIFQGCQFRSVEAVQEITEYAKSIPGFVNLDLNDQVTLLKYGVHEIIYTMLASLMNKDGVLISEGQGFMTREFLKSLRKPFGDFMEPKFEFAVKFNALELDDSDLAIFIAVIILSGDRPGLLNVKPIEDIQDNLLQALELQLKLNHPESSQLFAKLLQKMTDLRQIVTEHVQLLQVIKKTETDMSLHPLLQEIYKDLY
Summary of the method: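 Cells were plated and held 6–6.5 h at 37 C, then compounds were added as a titration series. After a further 16 h, CCF4 dye was loaded for 2 h at room temperature and emission at 460/530 nm recorded.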

[8] = biological target: Vitamin D3 receptor (Homo sapiens) (UniProt P11473); assay: qHTS assay for small molecule antagonists of vitamin D receptor signaling (AID 588541);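 note: receptor activated by calcitriol during compound treatment; series mostly up to about 77 µM; % is set by controls: 0 for no effect and ±100 for the full control effect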
Sequence of Vitamin D3 receptor (Homo sapiens) (P11473 whole entry, looked up): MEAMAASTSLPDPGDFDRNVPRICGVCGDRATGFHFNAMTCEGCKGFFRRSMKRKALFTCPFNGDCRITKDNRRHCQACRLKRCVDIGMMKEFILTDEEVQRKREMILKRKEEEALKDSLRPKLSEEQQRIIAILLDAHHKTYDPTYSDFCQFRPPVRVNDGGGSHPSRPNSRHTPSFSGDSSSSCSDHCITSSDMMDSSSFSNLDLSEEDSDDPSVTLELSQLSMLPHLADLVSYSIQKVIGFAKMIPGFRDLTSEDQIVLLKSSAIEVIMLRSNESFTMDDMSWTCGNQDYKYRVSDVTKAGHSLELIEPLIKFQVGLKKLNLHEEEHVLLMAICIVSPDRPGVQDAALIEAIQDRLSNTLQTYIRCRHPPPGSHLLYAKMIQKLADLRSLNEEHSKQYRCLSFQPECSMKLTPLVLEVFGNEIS
Summary of the method: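 VDR-UAS-bla HEK293T cells (2000/well, 2% charcoal-stripped FBS) were treated with titrated compounds plus 1-alpha,25-dihydroxyvitamin D3 (50 nM or 3 nM final) for 16 h at 37 C. CCF4 beta-lactamase fluorescence was read; Hill fits gave IC50.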

[9] = biological target: Vitamin D3 receptor (Homo sapiens) (UniProt P11473); assay: qHTS assay for small molecule agonists of vitamin D receptor signaling (AID 588543);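 note: 0% = DMSO basal and 100% = reference agonist control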
Summary of the method: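 Reporter cells (HEK293T, VDR-UAS-bla) were seeded in medium with 2% charcoal-stripped serum and incubated 5 h, then compounds in concentration series were added for 16 h at 37 °C. Stimulation was scaled between DMSO basal and 50 nM 1α,25-dihydroxyvitamin D3.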

[10] = biological target: Peroxisome proliferator-activated receptor gamma (Homo sapiens) (UniProt P37231); assay: qHTS assay for small molecule antagonists of peroxisome proliferator-activated receptor gamma signaling (AID 588537; active = well fitted inhibition curve with a large enough effect in the signal ratio, with a control signal flat, not every such curve was filed as active; the % refers to the signal ratio;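 note: reporter cells co-stimulated with 50 nM rosiglitazone agonist during compound treatment; % of control where 0% means no effect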)
Summary of the method: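 Compounds are tested as concentration series for inhibition of rosiglitazone-driven (50 nM) reporter expression in GeneBLAzer PPAR-gamma-UAS-bla HEK293 cells. After 16 h at 37 C, CCF4 substrate is added for 2 h at room temperature and blue/green fluorescence is measured.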

Oc1cccc(Nc2ccccc2)c1
inactive: outcome [1] | activation [2] -7.34% | outcome [3]

CCOc1ccc(NC(C)=O)cc1N
inactive: outcome [4] | Potency [6] | outcome [7] | outcome [8] | outcome [9]
-0.981%: max response [5]

CNC(=O)N(c1ccccc1)c1ccccc1
inactive: outcome [4] | outcome [7]

O=[N+]([O-])c1cc(C(F)(F)F)ccc1Cl
inactive: outcome [4] | outcome [3] | outcome [7]

CCCC(C)CO (stereo unspecified)
-16%: max response [5]
inactive: outcome [4] | outcome [1] | activation [2] 0.0234% | outcome [3] | Potency [6] | outcome [7]

C=C(C)C(=O)OC
-44.8%: max response [5]
inactive: outcome [1] | activation [2] -3.9% | outcome [3] | Potency [6] | outcome [7]

Cc1ccc2cccnc2c1
inactive: outcome [4] | outcome [1] | activation [2] -3.65% | outcome [3] | outcome [7] | outcome [8] | outcome [9]

CC/C=C1/OC(=O)c2ccccc21
6.22%: max response [5]
inactive: outcome [4] | activation [2] -3.66% | outcome [3] | Potency [6] | outcome [7] | outcome [8] | outcome [9]

CC(C=O)Cc1ccc(C(C)(C)C)cc1 (stereo unspecified)
41.6%: max response [5]
inactive: outcome [4] | outcome [1] | outcome [3] | Potency [6] | outcome [7] | outcome [10] | outcome [8] | outcome [9]

CCCC(Cl)CCCC(Cl)CCC(Cl)CCC(Cl)CCC(Cl)CCCC(Cl)CCC (stereo unspecified)
inactive: outcome [4] | activation [2] 3.07% | Potency [6] | outcome [7] | outcome [8] | outcome [9]
-30.6%: max response [5]

Cc1ccc2oc(=O)ccc2c1
1.44% and 30.5%: max response [5]
inactive: outcome [1] | activation [2] -1.61% | outcome [3] | Potency [6] | outcome [7] | outcome [8] | outcome [9]

CC(=O)Nc1cccc(N)c1
inactive: outcome [1] | activation [2] -4.95% | outcome [3] | Potency [6] | outcome [10] | outcome [8] | outcome [9]
38.5%: max response [5]

Cc1ccc(C#N)cc1
-7.41%: max response [5]
inactive: outcome [1] | activation [2] -8.98% | outcome [3] | Potency [6] | outcome [7] | outcome [10] | outcome [8] | outcome [9]

NC(N)=S
inactive: outcome [1] | activation [2] 1.8% | outcome [3] | outcome [7] | outcome [8] | outcome [9]

CCCCC=O
inactive: outcome [1] | activation [2] -0.364% | outcome [3] | outcome [8] | outcome [9]

COC(=O)CCCC(=O)OC
14.2%: max response [5]
inactive: outcome [1] | activation [2] -5.32% | outcome [3] | Potency [6] | outcome [8] | outcome [9]

O=C(O)c1ccc(CO)o1
inactive: outcome [1] | activation [2] -2.95% | outcome [3] | outcome [7] | outcome [8] | outcome [9]

Nc1nc(-c2ccccc2)cs1
inactive: outcome [1] | activation [2] 1.27% | outcome [3] | Potency [6] | outcome [8] | outcome [9]
-2.19%: max response [5]

CCC(C)=O
-36.3%: max response [5]
inactive: outcome [1] | activation [2] -3.19% | outcome [3] | Potency [6] | outcome [7] | outcome [8] | outcome [9]

CCCCC(CC)COC(=O)CCCCC(=O)OCC(CC)CCCC (stereo unspecified)
-4.31% and 35.2%: max response [5]
inactive: outcome [1] | activation [2] 0.342% and 3.17% | outcome [3] | Potency [6] | outcome [7] | outcome [8] | outcome [9]

Cc1c(C(=O)O)cccc1[N+](=O)[O-]
inactive: outcome [1] | activation [2] -3.11% | outcome [3] | Potency [6] | outcome [7] | outcome [10] | outcome [8] | outcome [9]
-26.4%: max response [5]

NC(=O)/N=N/C(N)=O
inactive: outcome [1] | activation [2] 7.65% | outcome [3] | Potency [6] | outcome [10] | outcome [8] | outcome [9]
-25.3%: max response [5]

O=[N+]([O-])c1ccc(CCO)cc1
19.9%: max response [5]
inactive: outcome [1] | activation [2] -5.66% | outcome [3] | Potency [6] | outcome [7] | outcome [8] | outcome [9]

C=Cc1ccccc1C=C
inactive: outcome [1] | activation [2] 2.03% | outcome [3] | Potency [6] | outcome [7] | outcome [8] | outcome [9]
-7.99%: max response [5]

C1COC1
inactive: outcome [1] | activation [2] 0.529% | outcome [3] | Potency [6] | outcome [7] | outcome [8] | outcome [9]
-21%: max response [5]

C=CCCCCCC
inactive: outcome [1] | activation [2] 7.84% | outcome [3] | outcome [7] | outcome [8] | outcome [9]

CCCCOCCOCCOCCCC
inactive: outcome [1] | activation [2] 9.2% | outcome [3] | outcome [7] | outcome [10]

Cc1ccccc1C(N)=O
inactive: outcome [1] | activation [2] -0.107% | outcome [3] | Potency [6] | outcome [10]
16.7%: max response [5]

CCCCCCCN
inactive: outcome [1] | activation [2] 4.22% | outcome [3] | Potency [6] | outcome [7] | outcome [10] | outcome [8] | outcome [9]
31.2%: max response [5]

Cc1ccc(CO)cc1
17.6%: max response [5]
inactive: outcome [1] | activation [2] -5.3% | outcome [3] | Potency [6] | outcome [7] | outcome [10] | outcome [8] | outcome [9]
